From PubChem
An excerpt weighted towards active compounds, which were near 2.3% of everything screened.
IL2 activator = IL-2 activation | 0.065% of 360,000 active | IL-2 activation reporter assay, cell-based qHTS; stimulated with anti-CD3/CD4/CD28 beads; in transgenic mouse T cells | activation, % (series mostly up to about 46 µM); in the data active means activation above about 50%; inconclusive means mostly about 30% to 49%; further: 0% is about no effect
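Readout: EGFP and DsRed signals by fluorescent plate cytometry. Unstimulated transgenic mouse T cells received compound 60 min before antibody-bead stimulation, then incubated 18 h at 37 degrees C.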
Nrf2 activator = activators of Nrf2 (ARE) signaling; 0.31% of 410,000 active; Potency, µM (highest dose often 46.1 µM), for inactives: top-dose activation, most hits filed as activators; AREc32 ARE-luciferase reporter (MCF7-derived line), luminescence, 24 h; further: potency means the concentration at half of the fitted maximal effect; % of control where 0% means no effect; nearly all actives have a fitted effect of over 65% in size
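Reporter line AREc32 (ARE-Fluc), seeded overnight in OPTI-MEM with 5% FBS; compound pin-transferred, 24 hr at 37 deg C, 5% CO2; luminescent read-out.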
Nrf2 block = inhibitors of Nrf2 signaling; A549 ARE-Fluc reporter, luciferase luminescence, 18-24 h; Potency, µM (doses to about 46 µM), inactives show top-dose activity change, negative = inhibition, actives largely listed as inhibitors; 2.1% of 360,000 active; AID 504444; further: potency means the concentration at half of the fitted maximal effect; on the % scale 0 is the no-effect control and ±100 the full control effect; nearly all actives have a fitted effect of over 60% in size
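A549 ARE_Fluc cells, 5000/well, 5% FBS OPTI-MEM; compounds in dose-response, 18-24 h at 37 °C/5% CO2; CellTiter-Fluor viability read (Ex 405/Em 525), then BugLite luciferase luminescence = Nrf2 activity.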
A549 tox = A549 cytotoxicity, counter-screen for Nrf2 inhibitors. A549 ARE-Fluc cells, CellTiter-Fluor viability, 18-24 h. Potency, µM (highest dose often 46 µM), for the others: top-dose activity change, negative = cytotoxicity, most hits filed as inhibitors. 0.16% of 390,000 active. AID 504648; further: potency means the concentration at half of the fitted maximal effect; on the % scale 0 is the no-effect control and ±100 the full control effect
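A549 ARE-Fluc cells in 5% FBS OPTI-MEM, 5000 cells/well, rested 2 h then exposed to compounds in concentration-response for 18-24 h at 37 °C. Viability by CellTiter-Fluor fluorescence (Ex 405/Em 525) after 30 min; luciferase luminescence (BugLite, 15 min, RT) read afterwards.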
* marks the source's active call; other numbers are inactive results; ? = inconclusive; . = no result shown. Unless noted, the call rests on the fitted dose curve; in most records, active means well fitted curve in the direction sought with a large enough effect; inconclusive means small, poorly fitted or top-dose-only effect, or another doubt; inactive means no such curve, though single readings can be large; an effect the other way counts as inactive or inconclusive.

SMILES | IL2 activator | Nrf2 activator | Nrf2 block | A549 tox
COc1cc(Cl)c(C)cc1Nc1ncnc2c1nc1n2CCCC1 | . | 1.0% | ? | 19.0%
Cc1ccc(S(=O)(=O)Nc2cccc3cccnc23)c([N+](=O)[O-])c1 | -0.5 | -2.7% | 10.3µM* | ?
O=c1[nH]cc(CCc2ccccc2)c2ncncc12 | . | . | 0.7% | 4.7%
COc1ccc(NC(=O)c2sc3ncnc(N4CCN(c5ccccn5)CC4)c3c2C)cc1Cl | -3.9 | -0.1% | 14.6µM* | ?
O=C(c1ccc(S(=O)(=O)Cc2cc(F)ccc2F)c([N+](=O)[O-])c1)N1CCCCC1 | -0.3 | ? | -16.1% | -12.2%
CCc1ccc(C(=O)c2cn(Cc3ccccc3)c3cc(OC)c(OC)cc3c2=O)cc1 | . | -0.1% | ? | 20.6µM*
CCn1cc2nc(SCc3ccc(F)cc3)n(CCc3ccccc3)c(=O)c2n1 | . | 5.1% | ? | 5.8%
CCc1ccc2oc(-c3ccc(NC(=O)c4cc(OC)c(OC)c(OC)c4)cc3)nc2c1 | . | -0.8% | -3.8% | -3.7%
CC(=O)c1c(C)[nH]c(C(=O)OC(C)C(=O)Nc2ccc(C)c(S(=O)(=O)N3CCOCC3)c2)c1C (stereo not given) | -0.4 | 4.6% | -0.2% | -7.0%
Cc1cc(C)cc(OCC(=O)N(Cc2ccco2)Cc2ccccc2Cl)c1 | . | 8.4% | ? | 2.1%
CC1CC(C)CN(S(=O)(=O)c2ccc(C(=O)NCc3ccc4c(c3)OCO4)cc2)C1 (stereo not given) | -1.7 | 0.3% | 10.3µM* | 1.3%
COc1cccc(N2CC(NC(=O)C3CC3)CC2=O)c1 (stereo not given) | . | 0.5% | . | -4.8%
CCOC(=O)c1c(C)[nH]c(CCC(=O)Nc2cc(C)cc(C)c2)c1C | . | 4.2% | . | -12.8%
CO[C@@]12[C@H](COC(N)=O)C3=C(C(=O)C(C)=C(N)C3=O)N1C[C@@H]1N[C@@H]12 | -0.3 | -0.1% | ? | -10.5%
COc1ccc(-c2noc(N3CCC(C(=O)N4CCN(c5ccccn5)CC4)CC3)n2)cc1 | -0.6 | 0.1% | 18.4µM* | -26.9%
CCN1/C(=C/C=C/c2oc3ccc(-c4ccccc4)cc3[n+]2CC)Oc2ccc(-c3ccccc3)cc21 | ? | -2.0% | 5.8µM* | 14.6µM*
O=C(Nc1nnc(-c2ccco2)s1)C1CC1 | -0.5 | 11.2µM* | 2.2% | -7.7%
O=C(c1ccc(C#Cc2ccccc2)o1)N1CCN(c2ccccn2)CC1 | -1.3 | -0.5% | 18.4µM* | ?
C=C1CC2(OC1=O)c1ccccc1CCc1ccccc12 | -6.7 | ? | 16.4µM* | ?
Nc1nc(O)c(N=Nc2ccc(S(N)(=O)=O)cc2)c(=O)[nH]1 | -0.4 | -0.6% | 3.2% | -16.3%
O=C(c1ccc2c(c1)OCO2)N(Cc1ccco1)C1(C(=O)NC2CCCCC2)CCCCC1 | -3.9 | 2.9% | 18.4µM* | ?
Cn1nnnc1Sc1ncnc2scc(-c3ccc4c(=O)ccoc4c3)c12 | . | . | 16.4µM* | ?
CCn1cc2nc(SCc3ccc(C)cc3)n(CCc3ccccc3)c(=O)c2n1 | . | -0.5% | 20.6µM* | ?
O=c1c(-c2ccco2)[n+]([O-])c2ccccc2n1OCc1ccccc1 | -2.2 | 3.16µM* | 13.8% | -0.1%
CC(C)(C)OC(=O)Cc1nnc(-c2nc3ccccc3[nH]2)o1 | . | . | ? | -6.3%
SMILES | IL2 activator | Nrf2 activator | Nrf2 block | A549 tox
Fc1cccc(Cc2c(-c3ccco3)nc3ccc(Cl)cn23)c1 | -0.1 | ? | . | .
Fc1cccc(Cc2c(-c3ccco3)nc3c4ccccc4ccn23)c1 | -0.8 | 5.01µM* | . | .
CC(=O)n1c(C=Nc2ccc(Cl)cc2)c(O)c2ccccc21 | 83.7* | ? | 17.7% | -3.4%
Cc1c(C(=O)Nc2ccc(F)c(C(F)(F)F)c2)sc2nc(-c3ccccc3)cn12 | . | -0.5% | . | ?
CC(=O)N(O)CCCCCNC(=O)CCC(=O)N(O)CCCCCNC(=O)CCC(=O)N(O)CCCCCN | -0.2 | -1.0% | 10.3µM* | -0.7%
COc1ccc(C(=O)C[C@@H]2OC[C@H](C(C)C)N2S(=O)(=O)c2ccc(C)cc2)cc1OC | 0.0 | . | . | .
CCN(CC)S(=O)(=O)c1cccc(NC(=O)CCNC(=O)c2ccc([N+](=O)[O-])cc2)c1 | -2.1 | 2.7% | 23.1µM* | -8.1%
CCc1ccc(OC(C)C(=O)N2CCC(c3nc4ccccc4s3)CC2)cc1 (stereo not given) | . | 0.4% | 18.4µM* | -22.3%
CC1CCCCN1S(=O)(=O)c1ccc(C(=O)Nc2nnc(C3CC3)o2)cc1 (stereo not given) | -2.0 | -0.9% | 13µM* | -16.3%
CCOc1cc(C2NN=C(c3ccccc3)S2)ccc1OCc1ccccc1Cl (stereo not given) | -1.4 | ? | ? | 4.3%
CC(=O)OCC(NC(=O)C(CCCCNC(=O)OCc1ccccc1)NC(=O)OC(C)(C)C)C1OC(n2ccc(=O)[nH]c2=O)C(OC(C)=O)C1OC(C)=O (stereo not given) | . | . | 20.1% | 0.0%
Nc1nc(Nc2ccccc2)nc(NCc2ccccc2)c1[N+](=O)[O-] | -3.4 | 6.0% | 23.1µM* | ?
